697 NFkB inh: inhibitors of the PMA/ionomycin-induced NF-kB reporter in 697 B cells; 0.33% of 330,000 active; 697 B-cell NF-kB luciferase reporter, 16 h; inhibition, % at 4 µM; in the data active means inhibition above about 35%
esBAF inh: blocks esBAF chromatin remodeling in mouse ES cells | reporter increase, % at 12.5 µM | AID 602393 | 2% of 350,000 active | Bmi1-luciferase knock-in reporter, 24 h; 100% = twice the neutral-well signal; in the data active means activation above about 40%; inconclusive means no clear call, values can overlap the other calls;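 further: a rise in the Bmi1 reporter signal indicates esBAF inhibition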
Jurkat NFkB inh: inhibitors of the PMA/ionomycin-induced NF-kB reporter in Jurkat cells; PMA/ionomycin-induced NF-kB luciferase reporter, luminescence; inhibition, % at 4 µM; 0.53% of 330,000 active; in the data active means inhibition above about 50%
SMARCA2 act: increases SMARCA2 function in MMTV reporter cells; MG213 cells, MMTV-luciferase reporter, dexamethasone, overnight; activation, % at 9.1 µM; 1% of 370,000 active; AID 652017; in the data active means activation above about 7.8%
Gli-Sufu antag: antagonists of Gli-Sufu signaling; Sufu-KO-LIGHT fibroblasts, Gli luciferase reporter luminescence; inhibition, % at 5 µM; 0.74% of 340,000 active; AID 588413;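 active means inhibition above about 55%, limit read from the data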
Of the large screens only hits and unclear results are named; the others gave an inactive call; ! = not active in a repeat. A selection: hits, their analogues and other compounds. The true share with any hit is near 3.3%.

C[C@H](CO)N1C[C@H](C)[C@@H](CN(C)S(=O)(=O)c2cn(C)cn2)Oc2c(NC(=O)Nc3ccc4c(c3)OCO4)cccc2C1=O	esBAF inh 50.4!
CC1=NN(c2ccccc2)C(=O)/C1=C/c1ccc[nH]1	esBAF inh 50
COc1cccc(C(=O)Nc2sc3c(c2C(=O)O)CCCC3)c1	esBAF inh 55
Cc1[nH]nc2c1C(c1cccs1)C(C#N)=C(N)O2 (stereo not drawn)	none (no result: esBAF inh)
C[C@H]1CN([C@@H](C)CO)S(=O)(=O)c2ccc(/C=C/c3ccccc3)cc2O[C@H]1CN(C)C(=O)c1ccncc1	none (no result: 697 NFkB inh, Jurkat NFkB inh, SMARCA2 act, Gli-Sufu antag)
Cc1cc(C)nc(NC(=O)/C=C/c2ccc(Cl)cc2Cl)c1	esBAF inh 66
COc1cc(/C=N/NC(=O)c2cc(C)oc2C)ccc1O	none
Cc1ccc(NC(=O)C2Cc3ccccc3CN2C(=O)c2ccco2)cc1S(=O)(=O)N(C)C (stereo not drawn)	none
CCCCCOc1ccc(CSc2ncn[nH]2)cc1	esBAF inh 47
CS(=O)(=O)N1[C@H](C#N)[C@H](c2ccccc2)[C@@H]1CO	none (no result: 697 NFkB inh, Jurkat NFkB inh, SMARCA2 act, Gli-Sufu antag)
COC(=O)[C@@H](Cc1c[nH]c2ccccc12)NC(=O)c1ccc2c(c1)OCO2	esBAF inh 68.0
C=CCNc1nc(N)c(C(=O)c2ccc3c(c2)OCO3)s1	esBAF inh 52.3
CN(C)S(=O)(=O)c1cccc(NC(=O)C2Cc3ccccc3CN2C(=O)c2ccco2)c1 (stereo not drawn)	esBAF inh 44
C[C@@H]1CN([C@H](C)CO)C(=O)c2cc(NS(=O)(=O)c3cn(C)cn3)ccc2O[C@H]1CN(C)Cc1ccc(C(=O)Nc2ccccc2N)cc1	none (no result: 697 NFkB inh, Jurkat NFkB inh, SMARCA2 act, Gli-Sufu antag)
C[C@@H]1CN([C@@H](C)CO)S(=O)(=O)c2ccc(-c3cccnc3)cc2O[C@@H]1CN(C)C(=O)C1CCCCC1	none (no result: 697 NFkB inh, Jurkat NFkB inh, SMARCA2 act, Gli-Sufu antag)
O=C(N/N=C/c1cn(-c2ccccc2)nc1-c1ccccc1)c1ccco1	esBAF inh 44
O=C(Oc1c(CN2CCOCC2)cc(Cl)c2cccnc12)c1ccc(F)cc1	none
Nc1c(-c2cccc([N+](=O)[O-])c2)nc2ccccn12	esBAF inh 59.0
C[C@@H]1CCCCO[C@@H](CN(C)C)[C@H](C)CN([C@@H](C)CO)C(=O)c2cc(NC(=O)NC3CCCCC3)ccc2O1	none (no result: 697 NFkB inh, Jurkat NFkB inh, SMARCA2 act, Gli-Sufu antag)
O=C1c2ccccc2C(=O)C1c1ccc(O)cc1	esBAF inh 59.2
O=C(CCC1CCCCC1)NCc1cccnc1	none
C[C@H]1CCCCO[C@H](CN(C)Cc2ccc3c(c2)OCO3)[C@@H](C)CN([C@@H](C)CO)C(=O)c2cc(NC(=O)Nc3ccc(F)cc3)ccc2O1	none (no result: 697 NFkB inh, Jurkat NFkB inh, SMARCA2 act, Gli-Sufu antag)
CCCc1cc(C(=O)N/N=C/c2cccn2C)cs1	esBAF inh 53.5
Cc1nc(C)c(-c2csc(NCc3ccco3)n2)s1	esBAF inh 62
Cc1ccc(C)c(OCc2cc(C(=O)N3C[C@@H](C)O[C@@H](C)C3)no2)c1	esBAF inh 76
Cc1cnc(C(=O)Nc2ccc(F)c(F)c2)cn1	esBAF inh 62
CCCOC1CCCN(C(=O)c2ccc3oc(C(C)C)nc3c2)C1 (stereo not drawn)	esBAF inh 44
OCc1cn(-c2ccccc2)nc1-c1ccc(-c2nn(-c3ccccc3)cc2CO)cc1	none
Cc1ccc(S(=O)(=O)N[C@@H]2CC[C@H](CC(=O)NCc3ccccc3F)O[C@H]2CO)cc1	none (no result: 697 NFkB inh, Jurkat NFkB inh, SMARCA2 act, Gli-Sufu antag)
O=C(CN1C(=O)C2C3C=CC(C3)C2C1=O)Nc1ccc2c(c1)OCCO2 (stereo not drawn)	esBAF inh 41
COc1cc(-c2nc(-c3ccc(NC(=O)c4ccc5c(c4)OCO5)cc3)no2)cc(OC)c1OC	SMARCA2 act 8.0 (no result: esBAF inh)
Cc1ccc(-c2nnc(-c3ccc4ccccc4c3)o2)cc1	esBAF inh 54.3 (no result: 697 NFkB inh, Jurkat NFkB inh)
CC(=O)Nc1cccc(-c2csc(C(O)c3ccccc3)n2)c1 (stereo not drawn)	esBAF inh 49 (no result: 697 NFkB inh, Jurkat NFkB inh, Gli-Sufu antag)
Cc1ccc(Nc2nnc(SC3CCOC3=O)s2)cc1 (stereo not drawn)	none (no result: esBAF inh)
Cn1cnc(S(=O)(=O)N2C[C@H](O)COC[C@H]3O[C@H](CC(=O)NC4CCC4)CC[C@@H]32)c1	none (no result: 697 NFkB inh, Jurkat NFkB inh, SMARCA2 act, Gli-Sufu antag)
Cc1ccc(NC(=O)[C@H](Cc2ccccc2)NC(=O)[C@@H]2Cc3ccccc3CN2)c(C)c1	none
Cc1cccc(-c2nnc(-c3cccc(NC(=O)Cc4cccs4)c3)o2)c1	esBAF inh 80.5
N#Cc1cc2cc3c(cc2nc1SCC(=O)N1CCOCC1)OCO3	esBAF inh 52
COc1ccc(/C=C2\SC(=S)N(CCCC(=O)Nc3ccc(C(=O)O)cc3)C2=O)cc1OC	none
CCOC(=O)c1c(C)nc(-c2ccccc2)nc1N	esBAF inh 49.6
CC1=NN(c2ccccc2)C(=O)/C1=C/c1c(O)n(-c2ccc(F)cc2)[nH]c1=O	esBAF inh 55
